Compound activity from PubChem BioAssay.
An excerpt weighted towards active compounds, which were near 1.6% of everything screened.
KCNQ2 enhance: enhances the rat KCNQ2 potassium channel. O88943. CHO-K1 KCNQ2, FluxOR thallium flux fluorescence; stronger effect = higher value. B-score at 10 µM. hit rate 0.54% among 310,000. AID 2239;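 active = fluorescence ratio B-score at least 3 SD of library B-scores, with initial fluorescence B-score within 3 of them, cut at about 5.3 in these data; same plate scores as AID 2156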;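 note: B-score of peak minus minimum over baseline fluorescence ratio after K+ and Tl+ stimulus; positive B-score means potentiation of KCNQ2 with more thallium influx and brighter signal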
KCNQ2 inh: blocks the rat KCNQ2 potassium channel | B-score at 10 µM | O88943 | CHO-K1 KCNQ2, FluxOR thallium flux, 20 min; stronger effect = lower value | hit rate 1.1% among 310,000;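 active = fluorescence ratio B-score at most minus 3 library SDs, with starting brightness B-score within 2 library SDs, cut at about -5.5 in these data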
Kir21 confirm: confirmation of mouse Kir2.1 potassium channel inhibitors; Tl flux remaining, % of negative control (stronger effect = lower value), % at 10 µM; shares compounds with KCNQ2 enhance; AID 2032; Kir2.1-expressing cells, FluxOR thallium flux fluorescence; stronger effect = lower value; hit rate 41% among 2,300;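 active = Primary-screen hit whose thallium flux fell at least 3 control SD below untreated wells in both duplicates, with normal baseline fluorescence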;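 note: 0% = blank wells without stimulus and 100% = stimulated no-compound controls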
HEK293 ctr: parental HEK293 activity in Kir2.1 inhibitor counter-screen; shares compounds with KCNQ2 enhance; parental HEK293 cells, FluxOR thallium flux fluorescence; 0% = unstimulated blank wells; FluxOR signal as % of negative control (100 = no effect), % at 10 µM; hit rate 19% among 2,300;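 active = dye signal at least 3 control SD above or below untreated wells in both duplicates, raw fluorescence within 3, either direction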;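 note: percent is based on the flux ratio of peak minus minimum fluorescence over baseline F0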
CHO-K1 ctr: alters thallium flux in parental CHO-K1 cells, KCNQ2 counter-screen; shares compounds with KCNQ2 enhance; FluxOR thallium flux fluorescence; zero = vehicle mean+3SD, 100% = vehicle-minus-blank window; activity increase over 3SD of controls, % at 10 µM; hit rate 43% among 1,200;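 active = signal rise of at least 3 SD above the untreated control mean, in both duplicate wells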;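 note: counter screen of KCNQ2 potentiator hits so any rise reflects channel-independent effects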
KCNQ1 pot spec: human KCNQ1 counter-target activity of KCNQ2 potentiators; shares compounds with KCNQ2 enhance; AID 2283; activation over 3SD threshold, % at 10 µM; CHO KCNQ1 stable, FluxOR thallium flux fluorescence; beyond 3SD, as % of vehicle-control signal; hit rate 28% among 1,200;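 active = fluorescence ratio rise of at least 3 SD of vehicle wells above their mean, in both replicate wells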;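 note: 0% = vehicle mean plus 3 SD and 100% = vehicle minus unstimulated blank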
Target sequence (P51787 whole entry, looked up): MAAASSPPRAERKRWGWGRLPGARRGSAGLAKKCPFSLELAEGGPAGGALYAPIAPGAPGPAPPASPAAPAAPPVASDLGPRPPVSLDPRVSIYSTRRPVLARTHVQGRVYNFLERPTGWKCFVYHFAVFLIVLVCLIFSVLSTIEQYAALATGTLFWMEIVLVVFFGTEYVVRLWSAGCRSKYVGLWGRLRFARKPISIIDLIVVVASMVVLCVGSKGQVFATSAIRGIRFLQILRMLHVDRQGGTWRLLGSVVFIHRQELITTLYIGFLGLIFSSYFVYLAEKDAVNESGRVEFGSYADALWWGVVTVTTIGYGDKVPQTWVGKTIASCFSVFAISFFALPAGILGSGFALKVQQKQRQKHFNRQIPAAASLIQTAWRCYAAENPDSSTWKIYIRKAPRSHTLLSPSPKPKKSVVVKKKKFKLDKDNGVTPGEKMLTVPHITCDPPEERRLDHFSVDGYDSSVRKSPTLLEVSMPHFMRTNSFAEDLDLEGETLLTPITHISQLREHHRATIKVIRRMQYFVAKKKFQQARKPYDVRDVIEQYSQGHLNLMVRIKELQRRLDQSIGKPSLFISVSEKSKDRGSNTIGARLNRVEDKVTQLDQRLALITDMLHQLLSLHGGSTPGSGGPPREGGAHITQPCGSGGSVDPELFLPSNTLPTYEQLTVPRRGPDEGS
KCNQ2 pot conf: rat KCNQ2 channel potentiator confirmation; potentiation, less the hit threshold, % at 10 µM; shares compounds with KCNQ2 enhance; CHO-KCNQ2 cells, FluxOR thallium flux fluorescence; hit rate 68% among 1,200;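 active = fluorescence ratio rising 3 SD or more over the vehicle control mean in both replicates, plus primary screen hit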;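 note: peak minus minimum thallium fluorescence divided by baseline after K/Tl stimulus; 0% = vehicle mean plus 3 SD and 100% = vehicle minus unstimulated blank difference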
Kir2-1 sel: tests whether KCNQ2 potentiators also affect mouse Kir2.1; hit rate 2% among 1,200; activity over 3SD threshold, % at 10 µM; HEK293 Kir2.1, FluxOR thallium flux fluorescence; shares compounds with KCNQ2 enhance;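 active = fluorescence ratio rise of at least 3 SD above the vehicle-control mean, seen in both replicates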;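 note: 0% = vehicle mean plus 3 SD and 100% = vehicle minus no-stimulus blank window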
KCNQ2 W236L MoA: KCNQ2 potentiators acting on retigabine-insensitive rat KCNQ2 W236L mutant; shares compounds with KCNQ2 enhance; current increase over 3SD of negative controls (%), stronger effect = higher value, % at 25 µM; hit rate 10% among 940; CHO KCNQ2-W236L, automated patch clamp current;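 active = current increase at least 3 SD of the untreated controls above them in both duplicate recordings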
* hit, by the source's call.

What do the screens show for `CC(CCCN(C)C)C(Cc1ccccc1)c1ccccc1` (configuration not stated)?
KCNQ2 inh: inactive; Kir21 confirm: 47.5%*; HEK293 ctr: inactive

How did O=C(NC(=S)N1CCc2ccccc21)c1ccccc1Cl do in these assays?
KCNQ2 enhance: 8.86*; KCNQ2 inh: inactive; Kir21 confirm: inactive; HEK293 ctr: inactive; CHO-K1 ctr: 13.6*; KCNQ1 pot spec: -11.7; KCNQ2 pot conf: 62.2*; Kir2-1 sel: -13.8; KCNQ2 W236L MoA: inactive

Results for COc1cc2c(cc1OC)C(CSc1ccccc1C(=O)O)=NC(C)(C)C2 ?
KCNQ2 inh: inactive

How did CC1Cc2ccccc2N1C(=O)CN1CCC(C(N)=O)CC1 (configuration not stated) do in these assays?
KCNQ2 enhance: 0.94; KCNQ2 inh: inactive

How did COc1cc2c(cc1OC)C(C)N(S(=O)(=O)c1cccs1)CC2 (configuration not stated) do in these assays?
KCNQ2 enhance: 1.16; KCNQ2 inh: inactive

Results for Cc1ccc(CNCC(=O)Nc2ccc(C)cc2Br)cc1 ?
KCNQ2 inh: inactive

What do the screens show for `O=C(O)/C=C/C(=O)Nc1ccc(-c2ccccc2)cc1`?
KCNQ2 enhance: 0.93; KCNQ2 inh: inactive

Results for Cc1ccc(CNC(=O)Nc2ccc(C)cc2)cc1 ?
KCNQ2 enhance: 2.51; KCNQ2 inh: inactive

How did Cc1ccc(C(C)C)c(OCCCCN2CCNCC2)c1 do in these assays?
KCNQ2 enhance: 0.18; KCNQ2 inh: inactive; Kir21 confirm: 44.0%*; HEK293 ctr: inactive

What do the screens show for `Cc1ccc(NC(=O)CNC(=O)CC23CC4CC(CC(C4)C2)C3)c(O)c1`?
KCNQ2 enhance: 10.2*; KCNQ2 inh: inactive; Kir21 confirm: inactive; HEK293 ctr: inactive; CHO-K1 ctr: -6.3; KCNQ1 pot spec: -16.6; KCNQ2 pot conf: 24.7*; Kir2-1 sel: -22.9; KCNQ2 W236L MoA: inactive

How did CNCCCC1Sc2ccccc2Oc2ccccc21 (configuration not stated) do in these assays?
KCNQ2 enhance: 0.13; KCNQ2 inh: inactive; Kir21 confirm: 40.5%*; HEK293 ctr: inactive

Results for Cc1ccc(Cl)c(OCCCCN(C)Cc2ccccc2)c1 ?
KCNQ2 inh: inactive; Kir21 confirm: 19.5%*; HEK293 ctr: inactive

What do the screens show for `O=C1c2ccccc2C(=O)N1CC1c2ccccc2CCN1C(=O)CN1CCOCC1` (configuration not stated)?
KCNQ2 inh: inactive

How did CCN(CC)c1ccc(NC(=O)CC2Oc3ccccc3NC2=O)c(C)c1 (configuration not stated) do in these assays?
KCNQ2 enhance: 0.78; KCNQ2 inh: inactive

How did COc1ccc(/C=C2\N=C(c3ccccc3Cl)NC2=O)cc1 do in these assays?
KCNQ2 inh: inactive

What do the screens show for `O=S(=O)(/N=C(/Nc1cccc2ccccc12)c1ccccc1)c1ccc(F)cc1`?
KCNQ2 inh: inactive

Results for O=C(NNC(=S)NC(=O)c1ccc(Br)cc1)c1ccc([N+](=O)[O-])cc1 ?
KCNQ2 enhance: 0.06; KCNQ2 inh: inactive

How did CCOC(=O)c1c(-c2ccccc2)oc2ccc(OCC(O)CN(C)C)cc12 (configuration not stated) do in these assays?
KCNQ2 enhance: -5.56; KCNQ2 inh: -5.56*; Kir21 confirm: inactive; HEK293 ctr: inactive

What do the screens show for `O=C(Nc1ccc(Cl)cc1Cl)c1n[nH]c(Cn2cncn2)n1`?
KCNQ2 enhance: 7.11*; KCNQ2 inh: inactive; Kir21 confirm: inactive; HEK293 ctr: inactive; CHO-K1 ctr: -10.8; KCNQ1 pot spec: 50.4*; KCNQ2 pot conf: -8.8; Kir2-1 sel: -22.9; KCNQ2 W236L MoA: inactive

Results for Cc1ccc(C(=O)NC(C)c2ccc(C)c(C)c2)s1 (configuration not stated) ?
KCNQ2 enhance: 12*; KCNQ2 inh: inactive; Kir21 confirm: inactive; HEK293 ctr: inactive; CHO-K1 ctr: -2.8; KCNQ1 pot spec: 30.3*; KCNQ2 pot conf: 27.4*; Kir2-1 sel: -45.9; KCNQ2 W236L MoA: inactive

Results for Cc1ccc(N2C(=O)N(CC(=O)NC(N)=O)C(=O)C2C)cc1 (configuration not stated) ?
KCNQ2 enhance: 1.66; KCNQ2 inh: inactive

How did O=C(/C=C/c1ccc(-c2ccccc2[N+](=O)[O-])o1)c1ccc(F)cc1 do in these assays?
KCNQ2 inh: inactive

How did CC(C)(C)c1ccc(C(=O)N2CCCC2c2cccs2)cc1 (configuration not stated) do in these assays?
KCNQ2 inh: inactive

What do the screens show for `CCc1c(C)nc2ncnn2c1NCCc1ccc(Cl)cc1`?
KCNQ2 enhance: 2.14; KCNQ2 inh: inactive

Results for CC(NC(=O)C(=O)N/N=C\c1cccc([N+](=O)[O-])c1)c1ccccc1 (configuration not stated) ?
KCNQ2 enhance: 1.1; KCNQ2 inh: inactive

How did COc1ccc2nc(NC(=O)CN3C(=O)NC4(CCCCC4)C3=O)sc2c1 do in these assays?
KCNQ2 enhance: 1.09; KCNQ2 inh: inactive

What do the screens show for `CCc1nc(C)cn1S(=O)(=O)c1cc(Br)ccc1OC`?
KCNQ2 enhance: 1.04; KCNQ2 inh: inactive; Kir21 confirm: 24.5%*; HEK293 ctr: inactive

What do the screens show for `O=c1c2ccccc2c(C=NCCCN2CCOCC2)c(O)n1Cc1ccccc1`?
KCNQ2 inh: inactive; Kir21 confirm: 64.5%*; HEK293 ctr: inactive

What do the screens show for `O=C(CCSc1ccc(Cl)cc1)NC12CC3CC(CC(C3)C1)C2`?
KCNQ2 inh: inactive

What do the screens show for `COc1ccc(C)cc1NCc1cccc(OC)c1OC`?
KCNQ2 inh: inactive

How did Cn1c(=S)[nH]c2scc(-c3cccs3)c2c1=O do in these assays?
KCNQ2 enhance: 18.8*; KCNQ2 inh: inactive; Kir21 confirm: inactive; HEK293 ctr: 465.0%*; CHO-K1 ctr: 119.0*; KCNQ1 pot spec: -11.5; KCNQ2 pot conf: 88.0*; Kir2-1 sel: -1.9; KCNQ2 W236L MoA: inactive

How did Cc1ccc2c(c1)N(C(=O)CCC(=O)Nc1ccccc1Br)CC(C)O2 (configuration not stated) do in these assays?
KCNQ2 inh: inactive
